# In the library only some 6.7% were active in any assay of this set; here they are far more common.
# C diff HTS = inhibitors of Clostridium difficile growth. Clostridium difficile clinical isolate growth, OD600, 24 h; active compounds read low. growth activity, negative = inhibition, % at 16 µg/mL (by protocol). actives 0.25% (n = 86,000);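 active means mean growth activity at or below -80% and every replicate also at or below -80%; inconclusive means mean at or below -80% but some replicate above -80%; inactive means mean growth activity above -80%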;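 further: 0% = DMSO wells and -100% = levofloxacin 16 µg/mL wells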
# Pf Dd2 growth = P. falciparum Dd2 growth inhibition. SYBR Green, 72 h; active compounds read low. activity change, % at 10 µM. actives 2.3% (n = 94,000). AID 1159554; in the data active means activity change below about -80%; inconclusive means no clear call, values can overlap the other calls
# T cruzi growth-1 = T. cruzi proliferation inhibition; AID 624255; T. cruzi beta-gal in NIH3T3, GalScreen luminescence, 90 h; inhibition, % at 8.34 µM; actives 5.9% (n = 77,000);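 active means mean inhibition above about 93%, with at least 55% of replicates each passing it, limit read from the data, passing the limit was not always enough; inconclusive means only one of those two conditions holds; inactive means neither condition holds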
# T cruzi growth-2 = inhibitors of T. cruzi proliferation. inhibition, % at 8.35 µM. T. cruzi beta-gal in NIH3T3, GalScreen luminescence, 90 h. shares compounds with T cruzi growth-1. actives 72% (n = 5,600);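 active means mean replicate inhibition above about 95% and at least 55% of replicates individually reaching it, limit read from the data; inconclusive means only one of the two criteria is met; inactive means neither criterion is met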
# T cruzi growth-3 = blocks T. cruzi growth in NIH3T3 host cells | T. cruzi beta-gal in NIH3T3, GalScreen luminescence, 90 h | inhibition, % at 2.09 µM | actives 21% (n = 5,600) | shares compounds with T cruzi growth-1;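 active means mean inhibition above about 95%, with at least 55% of replicates also reaching it, limit read from the data; inconclusive means meets just one of the two conditions; inactive means meets neither condition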;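 further: plate controls were neutral control median for no effect and positive control median for full effect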
# 3T3 cytotox = kills mouse NIH/3T3 fibroblasts | shares compounds with T cruzi growth-1 | NIH/3T3 viability, CellTiter-Glo ATP luminescence, 90 h | cytotoxicity (signal decrease), % at 8.35 µM | actives 14% (n = 5,600) | AID 651742;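 active means mean signal decrease across replicates above about 35% based on untreated-well scatter, with enough replicates individually passing, limit read from the data; inconclusive means no rule stated though some were filed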;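 further: 0% = median of neutral control wells and 100% = median of positive control wells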
# 3T3 cytotox 2 = kills mouse NIH/3T3 fibroblasts. shares compounds with T cruzi growth-1. NIH/3T3 viability, CellTiter-Glo ATP luminescence, 90 h. inhibition, % at 24.9 µM. actives 56% (n = 5,600);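 active means mean loss of cell viability signal at or above a set limit, and enough replicates individually reaching it; inconclusive means meets only the mean limit or only the replicate share; inactive means meets neither condition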;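 further: 0% = median of neutral control wells and 100% = median of positive control wells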
# An asterisk follows results filed as active; ? = inconclusive; / = not tested or not shown.
SMILES,C diff HTS,Pf Dd2 growth,T cruzi growth-1,T cruzi growth-2,T cruzi growth-3,3T3 cytotox,3T3 cytotox 2
C[C@H](CO)N1C[C@H](C)[C@@H](CN(C)C(=O)Cc2ccccc2)Oc2ncc(C#Cc3ccccc3F)cc2C1=O,-12,-25,96*,108*,65,6,94*
CCCC#Cc1ccc([C@@H]2[C@@H](CO)N3CCCCN(S(=O)(=O)CC)C[C@H]23)cc1,12,7,-5,/,/,/,/
O=C(NCc1ccc(F)cc1)[C@H]1[C@H](CO)[C@H]2Cn3c(cccc3=O)[C@@H]1N2Cc1cccnc1,-1,11,99*,89,-13,-3,-11
C[C@@H]1CCCCO[C@@H](CN(C)Cc2ccc3c(c2)OCO3)[C@H](C)CN([C@@H](C)CO)C(=O)c2cc(NC(=O)CCCN(C)C)ccc2O1,7,-1,39,/,/,/,/
COc1ccc(CNC(=O)C[C@@H]2CC[C@H](NS(=O)(=O)c3cccc(OC)c3)[C@H](CO)O2)cc1,-1,/,/,/,/,/,/
C[C@@H]1CN([C@H](C)CO)C(=O)c2cc(N(C)C)ccc2O[C@@H](C)CCCCO[C@@H]1CN(C)C(=O)C1CCCCC1,-2,21,70,/,/,/,/
C/C=C/c1ccc([C@H]2[C@@H](CO)N3CCCCN(C(=O)Nc4cc(F)ccc4F)C[C@H]23)cc1,14,-62,102*,111*,62,10,104*
O=C(C1CCCC1)N1CC(=O)N2[C@H](CO)[C@@H](c3ccc(C#Cc4cccc(F)c4)cc3)[C@@H]2C1,-28,-17,/,/,/,/,/
Cc1ccc(S(=O)(=O)N(C)C[C@H]2OCCCC[C@@H](C)Oc3ccc(NC(=O)Nc4ccccc4)cc3C(=O)N([C@H](C)CO)C[C@@H]2C)cc1,2,-25,27,/,/,/,/
COC(=O)C[C@H]1CC[C@@H]2[C@H](COc3ccc(NC(=O)Nc4cc(C)cc(C)c4)cc3C(=O)N2C)O1,-2,/,51,/,/,/,/
C[C@@H]1CN([C@H](C)CO)C(=O)c2cc(C#Cc3cccc(F)c3)cnc2O[C@@H]1CN(C)C(=O)c1ccccc1F,-6,-81*,86,/,/,/,/
CCC(=O)N(C)C[C@@H]1Oc2cc(C#CC3CCCCC3)ccc2S(=O)(=O)N([C@@H](C)CO)C[C@@H]1C,-3,-74,?,100*,86,24,106*
COc1ccc(NC(=O)Nc2ccc3c(c2)C(=O)N([C@H](C)CO)C[C@H](C)[C@@H](CN(C)Cc2ccc(Cl)c(Cl)c2)OCCCC[C@H](C)O3)cc1,1,-18,123*,?,116*,14,8
C[C@@H]1CN([C@H](C)CO)S(=O)(=O)c2ccc(-c3ccncc3)cc2O[C@@H]1CN(C)Cc1ccccn1,-4,-6,87,/,/,/,/
CC(=O)N1[C@@H](CO)[C@H](c2ccccc2)C12CN(C(=O)Nc1ccccc1F)C2,-5,39,/,/,/,/,/
C[C@@H]1CN([C@H](C)CO)S(=O)(=O)c2ccc(-c3ccccc3)cc2O[C@@H]1CN(C)Cc1ccccc1,-12,-30,94,/,/,/,/
CN1c2ccc(Br)cc2[C@H]2[C@H](CCN2S(=O)(=O)c2cccc(F)c2)[C@H]1CO,4,30,?,97*,55,-11,27
COc1ccc(CN(C)C[C@@H]2Oc3ccc(NS(=O)(=O)c4c(C)noc4C)cc3CC(=O)N([C@@H](C)CO)C[C@H]2C)cc1,22,-32,85,/,/,/,/
O=C(c1ccccc1F)N1CC[C@H]2[C@H](CO)Nc3ccc(-c4ccc(F)cc4)cc3[C@H]21,5,-3,99*,101*,99*,11,95*
